Assay outcomes: PubChem, several laboratories
dFosB act-1: activators of delta FosB homodimer, primary screen, biochemical, fluorescence polarization, TAMRA-CDK5 oligo, single point. Protein FosB (Mus musculus), P13346. purified delta FosB; percent of positive-control signal above neutral wells. activation, % at 25 µM. 0.99% of 340,000 active;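 active means mean activation above about 17%, with every replicate also reaching it, limit read from the data, passing the limit was not always enough; inconclusive means only one of the two conditions met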
Rtt109 HAT inh: inhibitors of C. albicans Rtt109/Vps75 HAT, primary screen, biochemical, ThioGlo CoA-SH fluorescence, plate reader. 0.16% of 330,000 active. inhibition, % at 34.9 µM. AID 540336, 2011. purified Rtt109/Vps75, 4 h. Histone acetyltransferase RTT109 (Candida albicans (strain SC5314 / ATCC MYA-2876)), …;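 active means inhibition of at least 50% in every replicate; inconclusive means best replicate reaches 50% inhibition but some replicates fall short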
Target sequence (Q5AAJ8 whole entry, looked up): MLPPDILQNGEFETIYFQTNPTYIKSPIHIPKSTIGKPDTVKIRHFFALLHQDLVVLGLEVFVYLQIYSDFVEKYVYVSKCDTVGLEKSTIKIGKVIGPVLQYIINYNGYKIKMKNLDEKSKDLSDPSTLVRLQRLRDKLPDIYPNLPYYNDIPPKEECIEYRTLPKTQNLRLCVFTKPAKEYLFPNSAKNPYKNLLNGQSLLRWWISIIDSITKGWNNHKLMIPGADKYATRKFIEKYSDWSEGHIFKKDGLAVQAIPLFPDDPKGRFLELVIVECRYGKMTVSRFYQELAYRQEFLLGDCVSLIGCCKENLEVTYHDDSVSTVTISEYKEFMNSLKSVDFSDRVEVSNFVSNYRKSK
esBAF inh: Bmi1 luciferase reporter increase in mESCs, primary screen, esBAF inhibitor project, mouse ES cells, Bmi1 luciferase knock-in, single point | 24 h; 100% = twice the neutral-well signal | reporter increase, % at 12.5 µM | 2% of 350,000 active; in the data active means activation above about 40%; inconclusive means no clear call, values can overlap the other calls;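 further: 0% = median of the plate's neutral control wells and 100% = double that signal; a rise in the Bmi1 reporter signal indicates esBAF inhibition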
Dyrk1A ADPGlo: rat Dyrk1A kinase inhibitors, primary screen, biochemical, single point, plate reader | Dual specificity tyrosine-phosphorylation-regulated kinase 1A (Rattus norvegicus), Q63470 | ADP-Glo luminescence, NFATc1 peptide | inhibition, % at 12.5 µM | 0.43% of 310,000 active | AID 504441, 2011; in the data active means inhibition above about 50%;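 further: plate controls were vehicle with enzyme for no effect and no enzyme for full effect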
CDK5 inh: inhibitors of human CDK5/p35 kinase, primary screen, biochemical, single concentration. AID 488839, 2010. Recombinant CDK5/p35, ADP-Glo luminescence, 60 min. inhibition, % at 10 µM. Cyclin-dependent kinase 5 (Homo sapiens) + Cyclin-dependent kinase 5 activator 1 (Homo …. 0.01% of 330,000 active;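 active means highest replicate inhibition of at least 50% and at least 75% of replicates reaching 50%; inconclusive means only one of the two criteria met; inactive means both criteria failed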;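 further: plate controls were DMSO neutral control for no effect and GW8510 at 10 µM for full effect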
SMARCA2 act: SMARCA2 (BRM) function activators, primary screen, cell-based, luminescence, high throughput | MG213 cells, MMTV-luciferase reporter, dexamethasone, overnight | activation, % at 9.1 µM | 1% of 370,000 active; in the data active means activation above about 7.8%;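 further: 0% = vehicle wells and 100% = reference activator wells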
dFosB act-2: activators of mouse delta FosB DNA binding, confirmation, biochemical, fluorescence polarization, TAMRA-CDK5 oligo, cherry-picked samples; shares compounds with dFosB act-1; purified delta FosB; normalised: neutral wells 0, positive control 100; activation, % at 24.9 µM; 2,400 tested, under 10 active; AID 588690, 2011;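 active means highest replicate activation at or above 34% and every replicate reaching that threshold; inconclusive means meets only one of the two criteria; inactive means meets neither criterion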;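 further: higher polarization means more probe DNA bound by delta FosB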
Numbers without * were called inactive; u = inconclusive; x = no result shown. The list is not random: actives were taken first. Their share in the collection is about 3.2%.

SMILES	dFosB act-1	Rtt109 HAT inh	esBAF inh	Dyrk1A ADPGlo	CDK5 inh	SMARCA2 act	dFosB act-2
CCOc1cccc(/C=C2/NC(=O)N(CC(=O)Nc3cccc(C)c3)C2=O)c1O	23*	-9	-3	5	0	-1	2
COc1ccc(CNc2nc3c(c(=O)[nH]c(=O)n3C)n2Cc2ccccc2C)cc1	18*	-7	-9	0	-4	0	0
O=C(OCc1cc(=O)n2cc(Br)ccc2n1)C1COc2ccccc2O1 (centres undefined)	-3	3	0	7	-2	0	x
CCN(c1ccc(OCC(=O)OCC(=O)c2c(N)n(C)c(=O)n(C)c2=O)cc1)S(=O)(=O)c1ccccc1	-13	16	-4	-3	-1	-3	x
O=C(Nc1ncc(Cc2ccccc2Cl)s1)c1ccc(-c2cccc([N+](=O)[O-])c2)o1	22*	-7	-2	31	-2	4	4
CCC(=O)N(C)C[C@@H]1Oc2ncc(-c3ccc(C#N)cc3)cc2C(=O)N([C@H](C)CO)C[C@@H]1C	x	x	1	x	x	x	x
CCC(C)C(NC(=O)c1ccccc1NC(=O)c1ccco1)C(=O)NC1CCCCC1 (centres undefined)	31*	-3	12	5	-2	-4	1
C[C@H](CO)N1C[C@H](C)[C@@H](CN(C)C(=O)NC2CCCCC2)Oc2c(NC(=O)C3CCOCC3)cccc2C1=O	x	x	0	x	x	x	x
O=C(NCC1CCCO1)c1ccc2c(=O)n(Cc3cccc(Br)c3)c(=S)[nH]c2c1 (centres undefined)	44*	1	-10	-3	2	-2	-4
CCOc1ccc2[nH]c3c(=O)n(CCc4ccc(OC)cc4)cnc3c2c1	18*	4	-4	-3	0	-2	-1
C[C@@H]1CN([C@H](C)CO)C(=O)Cc2cc(NC(=O)C3CC3)ccc2O[C@@H]1CN(C)C(=O)Nc1ccccc1	x	x	-2	x	x	x	x
CC(=O)Nc1c(Cl)cc2c(c1Cl)Cc1ccccc1-2	-23	-1	x	3	2	-2	x
CCOCCCNC(=O)C(c1ccccc1)N(Cc1cccs1)C(=O)c1ccccc1O (centres undefined)	-6	-4	x	5	2	-2	x
CCCNC(=O)C[C@@H]1C[C@H]2c3cc(NC(=O)C4CCOCC4)ccc3O[C@H]2[C@@H](CO)O1	x	x	0	x	x	x	x
O=C(CN1CCOCC1)N[C@H]1CC[C@@H](CCNC(=O)C2CCC2)O[C@@H]1CO	x	x	1	x	x	x	x
CC(=O)Nc1ccc2c(c1)C(=O)N(C)[C@H]1CC[C@H](CC(=O)Nc3cccc(Cl)c3)O[C@@H]1CO2	x	x	4	x	x	x	x
CCOC(=O)c1c(CNCCN(CC)CC)n(C)c2cc(Br)c(OC)cc12	24*	65*	x	1	0	4	u
C[C@@H]1CN([C@H](C)CO)C(=O)c2cccc(NS(=O)(=O)c3ccccc3)c2O[C@H]1CN(C)C(=O)Nc1ccccc1	x	x	0	x	x	x	x
O=C(NNC(=O)c1ccc(NC(=O)c2ccccc2)cc1)c1ccc(F)cc1	39*	5	-6	-2	1	-1	7
CCOc1cc2[nH]c(=O)n(CCc3ccc(OC)c(OC)c3)c(=O)c2cc1OCC	25*	4	-3	0	-1	-2	-13
CCOc1ccc(-c2c(C(=O)N/N=C/c3sccc3C)nnn2-c2nonc2N)cc1	22*	3	13	7	0	-1	-1
CNC[C@@H]1Oc2c(NC(=O)c3cnccn3)cccc2C(=O)N([C@H](C)CO)C[C@@H]1C	x	x	-8	x	x	x	x
O=c1c2c3c(sc2nc2n1CCCC2)CCCCC3	6	-5	x	6	0	-1	x
O=[N+]([O-])c1ccccc1N/N=C/c1cccc(O)c1O	5	16	-3	-1	-1	0	x
COc1cc(-c2cc(C(=O)Nc3cc(S(=O)(=O)N4CCOCC4)ccc3C)c3ccccc3n2)cc(OC)c1OC	44*	-8	-4	9	1	-4	2
SMILES	dFosB act-1	Rtt109 HAT inh	esBAF inh	Dyrk1A ADPGlo	CDK5 inh	SMARCA2 act	dFosB act-2
CCCOc1ccc2[nH]c(C(=O)N/N=C/c3cc(OC)c(OC)c(OC)c3)cc2c1	-1	-1	6	1	-4	0	x
CSc1nc2sc(-c3ccccc3)cc2c(=O)n1N	65*	-9	57*	-5	0	6	4
COc1cc(/C=C/c2nc(N)nc(-c3ccccc3O)n2)cc(OC)c1OC	34*	1	-2	-5	-3	-3	3
N#C/C(=C/c1ccc(CNC(=O)C(=O)Nc2cc(Cl)cc(Cl)c2)o1)C(=O)NCc1cccnc1	53*	-4	x	-6	1	0	0
CN(C)CCCN1C(=O)c2cccc3cccc(c23)C1=O	20*	4	-3	2	0	6	3
O=C(c1csc(Nc2cccc3ccccc23)n1)N1CCCC1	-11	0	5	-3	-4	4	x
N#Cc1ccc(-c2cccnc2)nc1SCc1ccc(Cl)cc1Cl	108*	-12	x	2	-1	-2	3
CC(=O)Nc1ccccc1-c1nc2ccccc2nc1OCC(=O)c1ccc2ccccc2c1	30*	-2	7	1	0	3	-4
Cn1c(=O)cc(OCCCC(=O)NCc2ccccn2)c2ccccc21	-4	5	-7	-4	-1	0	x
O=C(CCC(=O)Nc1ccccc1Cl)NNC(=O)COc1ccc([N+](=O)[O-])cc1	17*	3	-6	2	-1	-2	-2
CS(=O)(=O)c1cccc(C(=O)OCC(=O)NC(=O)Nc2ccccc2F)c1	22*	-3	4	3	0	-1	3
COc1ccc(S(=O)(=O)N(C)C[C@@H]2Oc3ccc(NC(=O)Nc4ccc(C(F)(F)F)cc4)cc3C(=O)N([C@H](C)CO)C[C@H]2C)cc1	x	x	-1	x	x	x	x
Cc1ccc(CNC(=O)c2cc3c(=O)n4ccccc4nc3n(Cc3ccco3)c2=N)cc1	25*	-8	x	1	-1	6	0
Cc1ccc2nc(N/N=C\c3ccc([N+](=O)[O-])o3)nc(-c3ccccc3)c2c1	-1	5	-4	6	-1	2	x
